High-throughput results from PubChem BioAssay.
HT1080-NT tox – qHTS for induction of synthetic lethality in tumor cells producing 2HG: qHTS for the HT-1080-NT fibrosarcoma cell line | HT-1080-NT fibrosarcoma viability, CellTiter-Glo ATP luminescence, 48 h | Potency, µM (top dose mostly 46.1 µM), most hits filed as cytotoxic | hit rate 1.6% among 360,000;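 further: NT is the 2HG producing partner of a matched IDH1 knockdown line; nearly all actives have a fitted effect of over 55% in size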
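Viability by CellTiter-Glo luminescence after 48 h compound exposure at 37C of HT-1080-NT cells (750/well, RPMI, 5% FBS). % activity scaled between DMSO wells and medium-only wells, then curve-fitted and categorized by curve class.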
KB-V1 MDR tox – qHTS assay for MDR1-selective chemotherapeutics: Primary screen using the drug-selected MDR subline cells KB-V1. KB-V1 MDR cells viability, CellTiter-Glo, 72 h. Potency, µM (doses to about 46.1 µM), actives largely listed as cytotoxic. hit rate 3.4% among 400,000. AID 1347076, 2019; further: nearly all actives have a fitted effect of over 60% in size
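Potencies derive from concentration-effect curves fitted to normalized luminescence (CellTiter-Glo) of KB-V1 cells treated for 72 h at 37 degrees C in phenol-red-free DMEM containing 10% FBS.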
MCF10A rerep – A quantitative high throughput screen for small molecules that induce DNA re-replication in MCF 10a normal breast cells | MCF 10A DNA re-replication, Hoechst nuclear intensity, 48 h | Potency, µM (highest dose often 46.1 µM), hits mostly activators | hit rate 2.9% among 350,000; further: nearly all actives have a fitted effect of over 50% in size
HT1080 IDH1KD tx – qHTS for induction of synthetic lethality in tumor cells producing 2HG: qHTS for the HT-1080-IDH1KD cell line | HT-1080 IDH1 knockdown viability, ATP luminescence, 48 h | Potency, µM (highest dose often 46.1 µM), most hits filed as cytotoxic | hit rate 2% among 360,000 | AID 686971, 2013
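After a 2 h attachment period, IDH1KD HT-1080 cells took pin-transferred compound for 48 h at 37 °C; ATP-based luminescence after 10 min room-temperature reagent incubation reported viability.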
KB-3-1 cytotox – qHTS assay for MDR1-selective chemotherapeutics: Primary screen using the parental adenocarcinoma cell KB-3-1; KB-3-1 viability, CellTiter-Glo ATP luminescence, 72 h; Potency, µM (series often up to 46.1 µM), actives largely listed as cytotoxic; hit rate 1.4% among 400,000; further: nearly all actives have a fitted effect of over 60% in size
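Parental KB-3-1 adenocarcinoma cells in phenol-red-free DMEM with 10% FBS were pin-treated with compounds at several concentrations, incubated 72 h at 37 °C, and viability read by CellTiter-Glo luminescence; concentration-effect curves were fitted after normalization.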
SW480 rerep – A quantitative high throughput screen for small molecules that induce DNA re-replication in SW480 colon adenocarcinoma cells; Potency, µM (series often up to 46.1 µM), most hits filed as activators; AID 624297, 2012; SW480 DNA re-replication, Hoechst DNA content imaging, 48 h; hit rate 1.8% among 340,000; further: nearly all actives have a fitted effect of over 55% in size
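Compounds, transferred as 23 nL by pin tool, were incubated with cells for 48 hr; DNA content per nucleus was then quantified by Hoechst staining and fluorescence plate imaging.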
A number is an active result; . = inactive; ? = inconclusive; / = no result shown; [ ] = remark or other dose. Compounds with a hit are over-represented: about 8% of the library has one in this group of screens. The call rests on the fitted dose curve; in most records, active means well fitted curve in the direction sought with a large enough effect; inconclusive means small, poorly fitted or top-dose-only effect, or another doubt; inactive means no such curve, though single readings can be large; an effect the other way counts as inactive or inconclusive.

SMILES | HT1080-NT tox | KB-V1 MDR tox | MCF10A rerep | HT1080 IDH1KD tx | KB-3-1 cytotox | SW480 rerep
CN(CC(=O)Nc1ccc(F)cc1)C(=O)COc1ccccc1Cc1ccccc1 | . | 18µM | ? | . | ? | .
O=C(CSc1nnc2ccccn12)N1CCc2ccccc2C1 | . | . | . | . | . | .
CC(C)(C)c1ccc(C2C(C#N)=C(N)Oc3n[nH]c(-c4cccnc4)c32)cc1 (configuration not stated) | . | . | . | . | . | .
COc1cc(-c2nnc(CSc3nnc(Nc4ccc(C(C)C)cc4)s3)o2)cc(OC)c1OC | ? | 21µM | 15µM | 16µM | . | .
O=C(c1ccc(Br)cc1)c1sc(N2CCOCC2)nc1-c1ccccc1 | . | ? | 16.4µM | . | ? | .
O=C(NCc1cccs1)C(=O)NCC1OCCCN1S(=O)(=O)c1cccs1 (configuration not stated) | . | . | . | . | . | .
Cc1ccc(NS(=O)(=O)c2cccc(C(=O)NC3CCN(Cc4ccccc4)CC3)c2)c(C)c1 | ? | . | . | ? | ? | .
O=C(CCCn1c(=S)[nH]c2cc3c(cc2c1=O)OCO3)N1CCc2ccccc2C1 | . | . | .[0.0737 µM] | . | . | .
Cc1onc(-c2c(F)cccc2Cl)c1C(=O)c1ccccc1 | . | . | . | . | . | .
O=C(Nc1ccc(Cl)c([N+](=O)[O-])c1)C(NCCCO)c1ccccc1 (configuration not stated) | . | . | ? | . | . | .
CCCCC(C(=O)O)C(C)CC(=O)Nc1ccn(-c2ccccc2)n1 (configuration not stated) | . | . | . | . | . | .
CC(C)OCCCNC(=S)N1CCC(C(=O)c2ccc(F)cc2)CC1 | . | ? | / | . | ? | /
C=CCC1(CC=C)CCCN1C(=O)c1cc(COc2ccc(C)nc2)on1 | 21µM | . | . | 2.9µM | ? | .
O=C(C[C@@H]1C/C=C/CC[C@H](Cc2ccc(F)cc2)C(=O)OC[C@@H](Cc2ccccc2)NC1=O)N[C@H](CO)Cc1ccccc1 | ? | . | 7.3µM | ? | ? | ?
Cc1cc2c(c(/C=C/C(=O)c3ccccc3)c1)OC1(C=C2)Oc2ccccc2C(=O)N1C (configuration not stated) | ? | ? | 5.6µM | ? | 16µM | 3.7µM
Cc1cccc(-n2c(N)c(C(=O)NCCN3CCOCC3)c3nc4ccccc4nc32)c1 | ? | . | 21µM | ? | . | ?
O=C(CCN1C(=O)c2ccccc2C1=O)Nc1ccc(-c2nc3ccccc3o2)cc1 | . | . | . | . | . | .
CCOc1cc2c(cc1O)CCC1C2CCC2(C)C(O)CCC12 (configuration not stated) | ? | ? | 1.2µM | ? | ? | ?
CSc1ccc(CN(C)CC(=O)Nc2ccccc2C(=O)NC2CC2)cc1 | . | . | . | . | . | .
COc1ccc(/C=N/NC(=O)CCC(=O)Nc2ccccc2)cc1OC | . | . | . | . | . | .
Cc1ccc(NC(=O)c2cc(C)n(-c3cccc(C)c3)c2C)cc1 | . | ? | ? | . | . | ?
Cc1cc(C)n(-c2ccc(C(=O)OCC(=O)Nc3ccc(S(N)(=O)=O)cc3)cc2)n1 | . | . | . | . | . | .
COCCn1c(C)cc(C(=O)CSc2nc(C)nc3sc4c(c23)CCC4)c1C | . | 2.6µM | ? | . | ? | .
CC1CCCC(C)N1S(=O)(=O)c1ccc(S(=O)(=O)NCCc2ccncc2)cc1 (configuration not stated) | . | ? | . | .[9.24 µM] | . | .
Fc1ccccc1NC(=S)N1CCN(c2ccccn2)CC1 | . | 21µM | ? | . | . | .
SMILES | HT1080-NT tox | KB-V1 MDR tox | MCF10A rerep | HT1080 IDH1KD tx | KB-3-1 cytotox | SW480 rerep
CC(=NN(Cc1ccccc1)c1ccccc1)c1ccccc1 | . | . | . | . | . | .
Cc1ccc(OCc2cc(C(=O)NC3CCCCC3)no2)cn1 | ? | ? | . | 15µM | ? | .
CCCc1c(-c2cccc(F)c2)ncn1Cc1ccccc1OC | ? | ? | / | ? | . | /
COc1ccc(CN=C2NC(=O)CC(C(=O)Nc3cc(C)cc(C)c3)S2)cc1 (configuration not stated) | . | . | . | . | . | .
COc1ccc(C2(C)NC(=O)N(CC(=O)c3cc(C)n(C4CC4)c3C)C2=O)cc1OC (configuration not stated) | . | 23µM | . | . | ? | .
Cc1cccc(-n2c(-c3csc(C(C)C)c3)n[nH]c2=S)c1 | . | 18.4µM | . | . | . | .
COc1ccc([C@H]2CC(=O)C=C(c3ccc(Cl)cc3C)C2)cc1 | . | ? | 18µM | . | ? | ?
COc1ccccc1-n1cnc2c(c1=O)c1nc3ccccc3nc1n2-c1ccc(C)cc1 | . | ? | . | . | . | .
COc1ccc(N2C(=O)CSC23C(=O)N(Cc2ccc(C)cc2)c2ccccc23)cc1Cl (configuration not stated) | / | 18.4µM | / | / | ? | /
COc1c(C)cc(Br)cc1C(=O)Nc1ccccc1C | . | . | 1.46µM | . | . | .
COc1ccc(C2c3[nH]c4ccccc4c3CCN2Cc2cccn2-c2ncccn2)cc1C (configuration not stated) | 26µM | ? | .[9.22 µM] | 23µM | ? | ?
C/C1=C\CCC2C(/C=C(\C)CC1)OC(=O)C2CN1CCCCC1 (configuration not stated) | ? | ? | ? | 20.6µM | . | 20.6µM
O=C(COC(=O)C12CC3CC(CC(C3)C1)C2)NC12CC3CC(CC(C3)C1)C2 | . | . | . | . | . | .
CCOc1ccc(NC(=O)c2ccccc2NC(=O)CN(C)CC(=O)Nc2ccc(C)cc2)cc1 | . | . | . | . | . | .
COCc1cc(=O)n2[nH]cc(-c3ccccc3)c2n1 | . | ? | ? | . | ? | .
C=CCNCCCCOc1ccc(Br)cc1C | . | . | 26µM | . | . | ?
O=C(CSc1ccc(-c2ccccc2)nn1)NC1CCCC1 | . | . | . | . | . | .
O=C(/C=N/NC(=O)c1ccccc1Br)c1ccccc1 | . | . | . | . | . | .[1.84 µM]
Oc1[nH]c2ccccc2c1N=NC(=S)N1CCOCC1 | ? | ? | . | ? | ? | ?
COc1ccc(N2CCN(C(=O)c3ccc(-n4nc(C)cc4C)cc3)CC2)cc1 | . | 16µM | . | . | . | .
